17 molecules from PubChem BioAssay (NCATS) can be followed below.

Assay [1] has as its target Pyruvate kinase PKM (Homo sapiens) (UniProt P14618). Description: qHTS Assay for Activators of Human Muscle Pyruvate Kinase (AID 954; active = well fitted curve in the direction sought with a large enough effect, not every such curve was filed as active). The procedure, abridged: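 A coupled luminescent readout tracked ATP made from ADP by purified PKM2. Final conditions included 0.1 nM enzyme, PEP and ADP at 0.5 and 0.1 mM, pH 7.2 imidazole buffer with BSA, and a one-hour room-temperature reaction.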
A general note: Quantitative high-throughput screening tests each substance at several concentrations.

Assay [2] is described as follows: Cell Viability - LYMP1-002 - Assay at 16 hr (AID 948). The procedure, abridged:
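LYMP1-002 human lymphoblastoid cells, 2500/well, were treated with compounds for 16 hr at 37 C in complete medium. Viability was read as intracellular ATP by CellTiter-Glo luminescence, and AC50 was derived from a Hill fit to concentration-response data.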

The nature of assay [3]: MultiTox-Fluor Cytotoxicity Assay - LYMP1-002 - Dead Cells (AID 960).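 Note: cells exposed to compound for 16 h at 37 °C; nearly all actives have a fitted effect of over 60% in size.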 Summed up: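 Concentration-dependent increases in membrane-leaked protease activity are quantified in LYMP1-002 cells after 16 hr treatment; values are normalized against DMSO and tetraoctylammonium bromide (15 uM) controls and AC50 derived by Hill modeling.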
Assay [4] can be described thus: MultiTox-Fluor Cytotoxicity Assay - LYMP1-003 - Dead Cells (AID 961).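 Note: cells exposed to compound for 16 h at 37 °C; nearly all actives have a fitted effect of over 70% in size.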 Summed up: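 Human lymphoblastoid LYMP1-003 cells (2500/well) were treated with compounds for 16 hr at 37 C in complete medium. Dead-cell protease release was read by bis-AAF-R110 fluorescence (Ex/Em 485/520). AC50 came from Hill fits, normalized to DMSO and 15 uM tetraoctylammonium bromide.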
The nature of assay [5]: Cell Viability - LYMP1-003 - Assay at 24 hr (AID 963). The procedure, abridged: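 The lymphoblastoid line was treated with titrated compounds for 24 hours, and viable cell number estimated from luciferase-based ATP luminescence.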
Assay [6] in a line: Cell Viability - LYMP1-003 - Assay at 40 hr (AID 964). Note: series mostly up to about 92 µM; nearly all actives have a fitted effect of over 60% in size. Summed up:
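Acute toxicity is scored as a concentration-dependent loss of intracellular ATP in LYMP1-003 cells (2500/well, complete medium) after 40 hr at 37 C, measured by CellTiter-Glo luminescence; AC50 values derive from standard Hill modelling.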

Assay [7] in a line: Cell Viability - LYMP2-003 (AID 965).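 Note: cells exposed to compounds for 24 h before reading; nearly all actives have a fitted effect of over 50% in size.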 Summed up: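 Human lymphoblastoid LYMP2-003 cells, 2500/well, exposed to compounds for 24 h at 37 C in complete medium. Viability read as intracellular ATP by CellTiter-Glo luminescence; AC50 from Hill-equation fits of qHTS concentration-response data.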
Assay [8] can be described thus: Cell Viability - LYMP2-004 (AID 966). Note: nearly all actives have a fitted effect of over 65% in size. Summed up:
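Viable-cell number estimated from ATP luminescence (CellTiter-Glo) in 2500 human lymphoblastoid cells/well after 24 hr at 37 C with compound. AC50 fitted to the standard Hill equation.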

Assay [9] concerns the target Pyruvate kinase PKM (Homo sapiens) (UniProt P14618). As to the kind of experiment: qHTS Assay for Inhibitors of Human Muscle Pyruvate Kinase (AID 958). Conditions: purified human PKM enzyme activity. As for the experimental part:
NIH Molecular Libraries Screening Centers Network [MLSCN]
NIH Chemical Genomics Center [NCGC]
Wael M. Rabeh, Lyudmila Nedyalkova and Hee-Wan Park [Structural Genomics Consortium, 100 College St. Toronto, Ontario, Canada]
Human pyruvate kinase muscle 2 enzyme was supplied as a highly purified (>95% pure) preparation by the Structural Genomics Consortium in Toronto (Ontario, Canada) and was assayed for its ability to generate ATP from ADP using phosphoenolpyruvate (PEP) as a substrate. ATP generation was detected in a coupled reaction by luciferase-mediated luminescence, an ATP-dependent process. Pyruvate kinase substrates, PEP and ADP, were present in the assay at Km and approximately […]-fold below Km respectively. The enzyme was assayed at an intermediate level of activity to screen for inhibitors and activators.
NCGC Assay Protocol Summary:
Three uL of substrate mix (final concentration, 50 mM imidazole pH 7.2, 50 mM KCl, 7 mM MgCl2, 0.5 mM PEP, 0.1 mM ADP, 0.01% Tween 20, 0.05% BSA) was dispensed into 1536 well plates. 23 nL of compound were delivered by a pin tool and 1 uL of enzyme mix (final concentration, 0.1 nM pyruvate kinase, 50 mM imidazole pH 7.2, 0.05% BSA) was added. […] Two uL of detection and kinase stop mix (PKLight, Cambrex) was added, the plates centrifuged, and luminescence read by a ViewLux (Perkin Elmer) at 5 second exposure/plate. […]

The target of assay [10] is Pyruvate kinase (Leishmania mexicana) (UniProt Q27686). Description: qHTS Validation Assay for Activators of Leishmania Mexicana Pyruvate Kinase (AID 959). The procedure, abridged: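 Mutant LmPYK (E451W), 0.2 nM, plus 0.5 mM PEP and 0.1 mM ADP in 50 mM imidazole pH 7.2 containing 0.01% Tween 20 and 0.05% BSA. Incubated 1 h at room temperature; luminescence via PKLight, normalized to DMSO.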
Pyruvate kinase (Leishmania mexicana), sequence (Q27686 2-499 E452W): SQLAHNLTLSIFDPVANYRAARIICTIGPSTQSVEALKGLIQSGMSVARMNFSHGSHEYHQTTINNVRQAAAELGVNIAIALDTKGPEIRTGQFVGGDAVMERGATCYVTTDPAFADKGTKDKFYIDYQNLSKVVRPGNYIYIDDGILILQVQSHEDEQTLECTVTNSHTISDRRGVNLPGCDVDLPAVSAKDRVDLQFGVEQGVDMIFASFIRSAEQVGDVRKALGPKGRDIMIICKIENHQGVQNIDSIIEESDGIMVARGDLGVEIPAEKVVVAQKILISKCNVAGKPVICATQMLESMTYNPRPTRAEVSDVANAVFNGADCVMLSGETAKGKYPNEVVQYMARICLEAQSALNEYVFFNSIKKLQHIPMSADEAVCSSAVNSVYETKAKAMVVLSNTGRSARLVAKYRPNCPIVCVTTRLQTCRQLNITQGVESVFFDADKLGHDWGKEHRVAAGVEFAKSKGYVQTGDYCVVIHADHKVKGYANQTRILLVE

Each structure is given as a SMILES string. Inconclusive results are not listed. The source made the active and inactive calls. Unless noted, calls come from the whole dose curve; as a rule, active = well fitted curve in the direction sought with a large enough effect; inconclusive = small, poorly fitted or top-dose-only effect, or another doubt; inactive = no such curve, though single readings can be large; an effect the other way counts as inactive or inconclusive.

Pyruvate kinase PKM (Homo sapiens), sequence (P14618 whole entry, looked up): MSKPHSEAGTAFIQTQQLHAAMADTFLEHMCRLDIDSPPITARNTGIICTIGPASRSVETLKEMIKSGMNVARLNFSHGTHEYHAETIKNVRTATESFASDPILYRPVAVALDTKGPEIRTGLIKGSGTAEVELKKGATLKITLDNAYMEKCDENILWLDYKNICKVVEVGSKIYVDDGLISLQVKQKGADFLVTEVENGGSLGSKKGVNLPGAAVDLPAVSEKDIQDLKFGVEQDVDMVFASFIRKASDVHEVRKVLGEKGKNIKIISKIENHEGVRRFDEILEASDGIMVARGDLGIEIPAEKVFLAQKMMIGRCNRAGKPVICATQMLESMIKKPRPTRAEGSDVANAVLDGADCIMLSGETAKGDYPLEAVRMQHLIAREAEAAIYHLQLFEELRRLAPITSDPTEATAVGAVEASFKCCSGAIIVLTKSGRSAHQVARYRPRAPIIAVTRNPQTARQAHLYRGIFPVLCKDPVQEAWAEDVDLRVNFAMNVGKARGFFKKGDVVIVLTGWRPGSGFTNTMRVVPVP

For the molecule `CCN1CCC[C@H]1CNC(=O)c1cc(S(N)(=O)=O)ccc1OC`, the molecule was called inactive in assay [1].
`CC1(C)CCC2=C(O1)c1ccccc1C(=O)C2=O`: the call in assay [1] was inactive.
Turning to `COCCCCC(=NOCCN)c1ccc(C(F)(F)F)cc1`, the outcome in assay [1] was inactive.
Take `O=C(O)Cc1cccc2ccccc12`: the Potency entry in assay [2], in [3], in assay [5], in [6], in assay [7] and in assay [8] was “inactive” in each case. In addition, the molecule was classed as inactive in assay [4].
For the molecule `NC(N)=Nc1nc(CSCC/C(N)=N/S(N)(=O)=O)cs1`, in assay [1], the result was inactive.
For the molecule `C[N+](C)(C)CCCCCC[N+](C)(C)C`, in [1], the outcome was inactive.
On to `CC(C)NCC(O)COc1cccc2[nH]ccc12` (stereo unspecified), for which the outcome in assay [1] was inactive.
For `COc1cccc(-c2cc(=O)c3ccccc3o2)c1N`, the result in assay [1] and in assay [10] was inactive. Also, the Potency in assay [9] was 15.8 µM (active).
Turning to `CCCNC(=O)NS(=O)(=O)c1ccc(Cl)cc1`, the Potency result in assay [2], in [3], in assay [5], in assay [6], in assay [7] and in assay [8] was “inactive” in each case. The result in assay [1] and in assay [4] was inactive.
As to `COc1ccc(Cc2nccc3cc(OC)c(OC)cc23)cc1OC`, the molecule was classed as inactive in assay [1].
In the case of `C[N+](C)(C)CC(=O)O`, the result in [1] was inactive.
Regarding `CC(=O)N[C@@H](CS)C(=O)O`, the molecule was classed as inactive in [1].
Regarding `Clc1ccc(Cn2c(CN3CCCC3)nc3ccccc32)cc1`, the molecule was classed as inactive in assay [1].
In the case of `CCCCC1C(=O)N(c2ccccc2)N(c2ccccc2)C1=O`, the Potency result in [2], in assay [3], in assay [5], in assay [6], in assay [7] and in [8] was “inactive” in each case. In addition, the call in assay [1] and in [4] was inactive.
Regarding `CCN(CC)CCNC(=O)c1ccc(N)cc1`, in assay [1], the molecule was called inactive.
For the molecule `O=c1[nH]cnc2c1ncn2[C@H]1CC[C@@H](CO)O1`, the Potency result in [2], in assay [3], in assay [5], in assay [6], in [7] and in assay [8] was “inactive” in each case. The result in assay [4] was inactive.
Regarding `O=C1NC(=O)C(c2ccccc2)(c2ccccc2)N1`, the Potency entry in assay [2], in assay [5], in assay [6], in [7] and in assay [8] was “inactive” throughout. In addition, the molecule was classed as inactive in [1] and in assay [4].
